The entries come from a sample that favours hits as a whole.
IL1B secr inh: inhibitors of inflammasome signaling (IL-1 beta secretion); THP-1 LPS/ATP IL-1B secretion, AlphaLISA, 16 h; hits give low values; activity change, % at 57.5 µM; 4.7% of 360,000 active; in the data active = activity change below about -50%; inconclusive = mostly about -30% to -49%
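Secreted IL-1B measured by AlphaLISA bead assay after 16 h compound exposure of THP-1 cells; compounds (final up to 57.5 uM) added 1 h before LPS (250 ng/mL) and ATP (1.25 mM) stimulation; lower signal means less secretion.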
TDP1 cell noCPT: qHTS for Inhibitors of human tyrosyl-DNA phosphodiesterase 1 (TDP1): qHTS in cells in absence of CPT; DT40 Tdp1-/- hTDP1 cells, no CPT, ATP luminescence, 48 h; Potency, µM (top dose mostly 46.2 µM), hits mostly inhibitors; 15% of 420,000 active; AID 686978, 2013; also: nearly all actives have a fitted effect of over 55% in size
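Readout: luminescence from CellTiter-Glo after 30 min in the dark at RT. Cells: DT40 Tdp1-/- with stable hTDP1, 400/well. Exposure: compounds alone, ≥48 hr, 37 °C.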
TDP1 cell CPT: growth inhibition of DT40 Tdp1-/-;hTDP1 cells with camptothecin (screen for TDP1 inhibitors); chicken DT40 Tdp1-/-;hTDP1 cells + 20 nM CPT, ATP luminescence, 48 h; Potency, µM (titrated, usually from 46.2 µM), actives largely listed as inhibitors; 12% of 420,000 active; also: nearly all actives have a fitted effect of over 55% in size
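Chicken DT40 Tdp1-/- cells complemented with human TDP1, 400 cells/well, exposed to compounds plus 20 nM camptothecin for at least 48 h at 37 C; viability read as ATP content by CellTiter-Glo luminescence.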
HT1080-NT tox: kills 2HG-producing HT-1080-NT fibrosarcoma cells; HT-1080-NT fibrosarcoma viability, CellTiter-Glo ATP luminescence, 48 h; Potency, µM (highest dose often 46.1 µM), actives largely listed as cytotoxic; 1.6% of 360,000 active; AID 686970;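 also: NT is the 2HG producing partner of a matched IDH1 knockdown line; nearly all actives have a fitted effect of over 55% in size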
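HT-1080-NT fibrosarcoma cells (2HG-overproducing), 750 cells/well in RPMI with 5% FBS, dosed after 2 h and incubated 48 h at 37C. CellTiter-Glo luminescence normalized to DMSO and no-cell wells; concentration-response curves fitted and classed.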
12-LOX inh: blocks human arachidonate 12S-lipoxygenase. P18054. purified 12hLO, xylenol orange hydroperoxide absorbance. Potency, µM (top dose mostly 108 µM), usual class: inhibitors. 1.1% of 580,000 active
Target sequence (P18054 whole entry, looked up): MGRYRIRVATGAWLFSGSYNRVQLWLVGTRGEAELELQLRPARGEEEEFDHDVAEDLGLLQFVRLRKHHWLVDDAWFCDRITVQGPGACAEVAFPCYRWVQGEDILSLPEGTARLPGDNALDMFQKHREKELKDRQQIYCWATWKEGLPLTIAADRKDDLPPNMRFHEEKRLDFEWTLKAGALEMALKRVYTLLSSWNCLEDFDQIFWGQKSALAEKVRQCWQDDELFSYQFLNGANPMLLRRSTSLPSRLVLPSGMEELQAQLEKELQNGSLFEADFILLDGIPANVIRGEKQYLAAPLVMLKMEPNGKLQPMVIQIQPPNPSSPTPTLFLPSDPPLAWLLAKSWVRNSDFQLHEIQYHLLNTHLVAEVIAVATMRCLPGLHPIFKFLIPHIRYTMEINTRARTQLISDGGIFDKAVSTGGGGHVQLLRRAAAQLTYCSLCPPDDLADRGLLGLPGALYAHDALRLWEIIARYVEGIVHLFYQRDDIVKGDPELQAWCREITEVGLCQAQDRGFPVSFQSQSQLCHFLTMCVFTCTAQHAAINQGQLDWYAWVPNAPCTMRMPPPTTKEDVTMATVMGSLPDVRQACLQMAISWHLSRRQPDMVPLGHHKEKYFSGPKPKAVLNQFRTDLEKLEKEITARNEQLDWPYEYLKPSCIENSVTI
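Purified human 12hLO (150 nM final) in 25 mM Hepes, 0.01% Triton X-100, pH 7.0 was preincubated 15 min at room temperature with compound. Then 40 uM arachidonic acid was added, 30 min. Hydroperoxide was read by Fe-XO absorbance ratio 573/405 nm.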
HT1080 IDH1KD tx: toxicity to HT-1080 IDH1 knockdown cells (counter line). HT-1080 IDH1 knockdown viability, ATP luminescence, 48 h. Potency, µM (series often up to 46.1 µM), most hits filed as cytotoxic. 2% of 360,000 active
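% activity derives from luminescence (CellTiter-Glo), normalised to DMSO and no-cell wells. HT-1080-IDH1KD cells, 750/well, had 48 h compound exposure at 37 °C.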
Of the large screens only hits and unclear results are named; the others gave an inactive call. Unless noted, calls follow the shape of the dose curve; as a rule, active = well fitted curve in the direction sought with a large enough effect; inconclusive = small, poorly fitted or top-dose-only effect, or another doubt; inactive = no such curve, though single readings can be large; an effect the other way counts as inactive or inconclusive.

Cc1ccc(OCc2nc(C#N)c(N3CCCCCC3)o2)cc1	none (no result: IL1B secr inh, TDP1 cell noCPT, TDP1 cell CPT, HT1080-NT tox, HT1080 IDH1KD tx)
COc1ccc(N2C(N)=NC(N)=NC23CCCC3)cc1	TDP1 cell noCPT 1.46µM, TDP1 cell CPT inconclusive
N#Cc1ccc(S(=O)(=O)N2CC[C@H]3C(=O)NCCCCCCN(Cc4ccncc4)[C@@H]3C2)cc1	none (no result: IL1B secr inh, TDP1 cell noCPT, TDP1 cell CPT, HT1080-NT tox, HT1080 IDH1KD tx)
CCOc1ccc(CCN2C(=S)N([C@@H](Cc3ccc(O)cc3)CN3CCC[C@@H]3CN3C(=S)NC[C@@H]3Cc3ccc(O)cc3)C[C@@H]2Cc2ccc(O)cc2)cc1	IL1B secr inh -57, TDP1 cell noCPT inconclusive, TDP1 cell CPT inconclusive, HT1080-NT tox 26µM, 12-LOX inh inconclusive, HT1080 IDH1KD tx 21µM
CN1C(=O)c2ccccc2Sc2ccc(NC(=O)NC3CC3)cc21	TDP1 cell noCPT inconclusive, TDP1 cell CPT inconclusive
CCOc1cccc(CN2CCC(C(Cc3ccccc3F)N(C)C(=O)c3cccs3)CC2)c1O (stereo not drawn)	none (no result: IL1B secr inh, TDP1 cell noCPT, TDP1 cell CPT, HT1080-NT tox, HT1080 IDH1KD tx)
Cc1ccc(CNC(=O)CCC(=O)N2CCSc3ccccc32)cc1	TDP1 cell noCPT 23.1µM, TDP1 cell CPT inconclusive (no result: IL1B secr inh, HT1080-NT tox, HT1080 IDH1KD tx)
CC(=O)Nc1ccc(NC(=O)CCc2ccc(C)o2)cc1	none
COc1nc(N2CCCCCC2)nc(N2CCCCCC2)n1	TDP1 cell noCPT inconclusive, TDP1 cell CPT inconclusive
O=C(C1=C(O)C(=O)N(CC2CCCO2)C1c1cccc(O)c1)c1ccco1 (stereo not drawn)	12-LOX inh inconclusive
CCOC(=O)C1=CCC(c2ccccc2)N(S(=O)(=O)c2ccccc2[N+](=O)[O-])C1 (stereo not drawn)	TDP1 cell noCPT inconclusive, TDP1 cell CPT inconclusive
CN(c1cc(=O)c2ccnc(-c3cccc(CO)c3)c2o1)C1CCOCC1	none (no result: IL1B secr inh, TDP1 cell noCPT, TDP1 cell CPT, HT1080-NT tox, HT1080 IDH1KD tx)
C[C@@H]1CN([C@@H](C)CO)S(=O)(=O)c2ccc(Br)cc2O[C@H]1CN(C)Cc1ccccn1	TDP1 cell noCPT 23µM, TDP1 cell CPT 15µM
Cc1ccc(NC(=O)CSC(C)C(=O)Nc2cc(C)on2)cc1 (stereo not drawn)	none (no result: IL1B secr inh, TDP1 cell noCPT, TDP1 cell CPT, HT1080-NT tox, HT1080 IDH1KD tx)
CC(=O)c1c2c3c(c(Br)ccc3n(C)c1=O)C(=O)c1ccccc1-2	TDP1 cell noCPT 23µM, TDP1 cell CPT inconclusive
CCc1ccc(-n2nc(C)c3c(C(=O)N4CCN(c5cccc(Cl)c5)CC4)cc(C)nc32)cc1	TDP1 cell noCPT 20.6µM, TDP1 cell CPT inconclusive (no result: IL1B secr inh, HT1080-NT tox, HT1080 IDH1KD tx)
COc1ccc(-c2csc(NC(=O)CSc3ccc(Br)cc3)n2)c(OC)c1	TDP1 cell noCPT 16.4µM, TDP1 cell CPT 18.4µM
Cc1ccc(C(C)C)c(OCCn2cc(C(=O)c3ccco3)c3ccccc32)c1	TDP1 cell noCPT 14.6µM, TDP1 cell CPT 18.4µM (no result: IL1B secr inh, HT1080-NT tox, HT1080 IDH1KD tx)
Cn1c2c(c(=O)n(C)c1=O)C(NC(=O)c1cccs1)(C(F)(F)F)C(=O)N2 (stereo not drawn)	none
COc1ccc(C2CCCN2C(=S)Nc2ccccc2C)cc1OC (stereo not drawn)	TDP1 cell noCPT inconclusive
CCC(C)NC(=O)c1sc2ncccc2c1-n1c(C)ccc1C (stereo not drawn)	TDP1 cell noCPT 26µM, TDP1 cell CPT 21µM (no result: IL1B secr inh, HT1080-NT tox, HT1080 IDH1KD tx)
Cc1csc(NC(=O)C2CC(=O)N(Cc3ccco3)C2)n1 (stereo not drawn)	none
CC(C)Cc1nn2c(=O)cc(COC(=O)c3cccc(NC(=O)c4cccs4)c3)nc2s1	TDP1 cell noCPT 8.2µM, TDP1 cell CPT inconclusive (no result: IL1B secr inh, HT1080-NT tox, HT1080 IDH1KD tx)
CCCNc1nc(-c2ccc3[nH]c(=O)oc3c2)cs1	12-LOX inh 13µM (no result: IL1B secr inh, TDP1 cell noCPT, TDP1 cell CPT, HT1080-NT tox, HT1080 IDH1KD tx)
CCN1/C(=C\C=C(C(C)=O)C(C)=O)Sc2ccccc21	TDP1 cell noCPT inconclusive, TDP1 cell CPT inconclusive
COc1ccc(OC)c(-c2csc(NC(=O)C3COc4ccccc4O3)n2)c1 (stereo not drawn)	TDP1 cell noCPT 16.4µM, TDP1 cell CPT inconclusive
O=C(NCCN1C(=O)S/C(=C\c2ccc(Cl)c(Cl)c2)C1=O)c1cnccn1	TDP1 cell noCPT inconclusive, TDP1 cell CPT inconclusive
COc1ccc(-c2ccc(-c3cc(=O)oc4cc(OC)c(OC)c(OC)c34)cc2)cc1OC	TDP1 cell noCPT 15µM, TDP1 cell CPT 18µM
O=C(NCCc1noc(C2CC2)n1)Nc1cccc(C(F)(F)F)c1	none (no result: IL1B secr inh, TDP1 cell noCPT, TDP1 cell CPT, HT1080-NT tox, HT1080 IDH1KD tx)
COc1ccc(CCNC(=O)C(=O)NCC(c2cccs2)S(=O)(=O)c2ccc(F)cc2)cc1 (stereo not drawn)	TDP1 cell noCPT 23.1µM, TDP1 cell CPT inconclusive (no result: IL1B secr inh, HT1080-NT tox, HT1080 IDH1KD tx)

Bioassay records: PubChem, National Center for Advancing Translational Sciences (NCATS)
